# Results from ChEMBL document CHEMBL3988442, “University of Dundee, Small-Polar-MMV Screening Library” (2021).
# Biological target: AMP-activated protein kinase, AMPK (Homo sapiens) (UniProt P54646+O43741+P54619+Q9UGJ0+Q9Y478+Q13131+Q9UGI9)
# Experiment: AMP-dependent Kinase enzyme assay. An in vitro enzyme assay that detects ADP turnover that is directly proportional to AMPK activity. This uses naive AMPK that is activated during the assay with MK-8722
# Type: functional
# Set-up: scale not given: direction of the effect not stated beside the values
# Details: 30 µM
row,Structure (SMILES),Percent Effect
1,Cc1cc(-c2cnc(N3CCCC3)nc2C(C)C)on1,16.6%
2,COc1ccc(Cl)cc1C(C(=O)O)N1CCSCC1 (stereo unspecified),3.31%
3,OC(CNCc1nnc2ccccn12)c1ccc2c(c1)OCO2 (stereo unspecified),9.33%
4,CN(Cc1cccc(O)c1)Cc1cnn(C)c1,-1.1%
5,Fc1cccc(OC2CCN(CCn3cc4ccccc4n3)CC2)c1,7.33%
6,CCN1CCC(CC(=O)NCc2nc(C)cc(C)n2)CC1,9.34%
7,CN(C)c1cc2c(nn1)CCN(C(=O)c1ccc(-n3cccn3)nc1)C2,2.65%
8,CN(CC(=O)Nc1ccccc1)C(=O)CN(C)c1ccc(Cl)cn1,2.82%
9,O=S(=O)(NCCCn1cncn1)c1ccc2c(c1)OCCCO2,10.2%
10,COc1cccc(S(=O)(=O)N2CCOC(C)(C(N)=O)C2)c1 (stereo unspecified),22.4%
11,Cc1nc2c(c(NCCc3nccs3)n1)CCN(CC1CC1)CC2,6.45%
12,COCCOCC1CCN(C(=O)c2ccc3[nH]cnc3c2)C1 (stereo unspecified),-11.9%
13,Cc1cc(CN(C)C(=O)CC(C)C)no1,0.491%
14,CN(C)CCC1CCN(c2cc(N3CCCC3CO)ncn2)CC1 (stereo unspecified),-6.25%
15,COC(=O)c1ccc(N(C(=O)c2cc(Cl)ccn2)C(C)C)c(C)c1,-4.91%
16,O=C(Cc1nc(-c2ccncc2)n[nH]1)NCCCN1CCOCC1,-0.0149%
17,Cc1cccc(Nc2noc3c2CN(C(=O)c2ccn(C)n2)CC3)c1C,3.74%
18,O=C(COc1cccc(Cl)c1)N1CCOCC(O)(CN2CCCC2)C1 (stereo unspecified),6.36%
19,Cc1cccc(C(=O)Nc2c(C(N)=O)n[nH]c2C)c1C,-0.641%
20,Cn1nc2c(c1NC(=O)c1ccc(Cl)s1)CCC2,0.899%
21,CS(=O)(=O)C1(CNCc2cccc(-n3cccn3)c2)CCOCC1,3.19%
